The record followed here is PubChem BioAssay (EPA / NIEHS).

Inconclusive results are not listed. Activity calls are given as the source filed them. Rule for the calls: active = hit-call score of the fitted dose curve at least 0.9, where 1 is the maximum; inconclusive = response in the unintended direction; inactive = score below 0.9.

Read-out in this test: glucuronosyltransferase (UGT1A1), UGT1A1 (gene 54658)
Nature of the test: CLD_UGT1A1_48hr: CellzDirect (CLD) Gene Expression Assay for glucuronosyltransferase (UGT1A1) at 48 hours (AID 2283709).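 Note: actives increase expression relative to DMSO so potency refers to induction.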 As for the experimental part:
CLD_48hr is a cell-based, multiplexed-readout assay that uses hepatocyte, a human liver primary cell, with measurements taken at 48 hours after chemical dosing in a 96-well plate.CLD_UGT1A1_48hr is one of 16 assay component(s) measured or calculated from the CLD_48hr assay. It is designed to make measurements of mRNA induction, a form of inducible reporter, as detected with chemiluminescence signals by Quantitative Nuclease Protection Assay (qNPA) technology.Data from the assay component CLD_UGT1A1_48hr was analyzed at the endpoint, CLD_UGT1A1_48hr, in the positive analysis fitting direction relative to DMSO as the negative control and baseline of activity. Using a type of inducible reporter, gain-of-signal activity can be used to understand changes in the reporter gene as they relate to the gene UGT1A1. Furthermore, this assay endpoint can be referred to as a primary readout. To generalize the intended target to other relatable targets, this assay endpoint is annotated to the transferase intended target family, where subfamily is glucuronosyltransferase.
Human hepatocyte cultures were treated daily for two consecutive days with fresh dosing solutions containing appropriate concentrations of the 320 ToxCast chemicals (chemical identities were blinded to CellzDirect and other ToxCast collaborators), vehicle control (0.2% DMSO), and positive control inducers as summarized in Table 1. Due to the large number of treatment groups and chemicals examined, the ToxCast chemicals were divided into two groups (spanning two independent cultures of hepatocytes from separate donor preparations (Hu778: ToxCast plates 1 and 2; Hu776: ToxCast plates 3 and 4). Each preparation of human hepatocyte cultures was treated with respective vehicle control, medium only control, set of six positive controls/reference chemicals for the five hepatic receptor pathways, and a subset of eight of the ToxCast chemicals (indoxacarb, pyrithiobac-sodium, norflurazon, cyhalofop-butyl, methomyl, thiram, acetochlor, and propiconazole). These replicate data, coupled with internal replicates designed within the blinded ToxCast chemical library, provided additional data to evaluate interindividual differences between hepatocyte preparations and their potential impact on chemical profiles.Cell morphology and integrity were evaluated using phase-contrast microscopy as an indicator of hepatocyte cell health (Tyson & Green, 1987). Cultures for each treatment group (i.e., media, vehicle [0.2% DMSO], positive control inducers [multiple concentrations], and the ToxCast chemicals [multiple concentrations]) were observed and cell morphology was assessed relative to vehicle control cultures at each harvest time point (0, 6, 24, or 48 h). […] Images were evaluated at the conclusion of the study to assess changes in cell integrity and account for the effects of chemical exposure on uncharacteristic changes in concentration-dependent gene expression profiles. The results from these determinations of apparent cytotoxicity were annotated (yes/no) alongside the corresponding qNPA data for reference.At the conclusion of each treatment period, hepatocyte cultures (96-well) were washed with 1 volume of HBSS, lysed by addition of 25 ul ArrayPlate lysis buffer (HTG, Tucson, AZ), and 70 ul/well of Denaturation Oil, denatured by incubation at 95C for 10 min, and frozen at approximately -70C until analysis by nuclease protection assay (qNPA) (Roberts et al., 2007). For qNPA analysis, cell lysates were thawed at 50C for approximately 30 min, qNPA probes were added, and samples were incubated at 95C for 10 min to begin the detection process by denaturing the target RNA, dissociating the duplexes and secondary structure hybridization. At the conclusion of the hybridization period, S1 nuclease reagent was added to each sample to digest all nonprotected nucleotides at 50C for 60-90 min. […]
In the case of `C[Si](Cn1cncn1)(c1ccc(F)cc1)c1ccc(F)cc1`, the molecule was classed as inactive.

Regarding `CCc1cccc(CC)c1N(COC)C(=O)CCl`, the call was inactive.

Usually AC50 stands for the concentration giving half of the maximal activity seen. With `CCOP(=S)(OCC)OC(Cl)C(Cl)(Cl)Cl` (stereo not given), the AC50 is 4.19 µM (active).

As for `CCOP(=O)(NC(C)C)Oc1ccc(SC)c(C)c1` (stereo not given), the molecule was classed as inactive.

For `COc1cc(OC)nc(Sc2cccc(Cl)c2C(=O)O)n1`, the molecule was classed as inactive.

Regarding `CCCCOC(=O)c1ccccc1C(=O)O`, the molecule was classed as inactive.

For `CSc1nc(NC(C)C)nc(NC(C)C)n1`, the molecule was classed as inactive.

As for `C[N+]1(C)CCCCC1`, the outcome was inactive.

`CCOP(=O)(OCC)Oc1cc(C)nc(C(C)C)n1`: the outcome was inactive.

Take `CN(C)C(=O)Nc1cccc(C(F)(F)F)c1`: the outcome was inactive.

Regarding `CCOP(=S)(OCC)Oc1ccc2c(C)c(Cl)c(=O)oc2c1`, the result was inactive.

As for `CNc1cnn(-c2cccc(C(F)(F)F)c2)c(=O)c1Cl`, the molecule was classed as inactive.

In the case of `CCOP(=S)(Oc1cnc(C(C)(C)C)nc1)OC(C)C` (stereo not given), the AC50 is 0.439 µM (active).

On to `CCCOCC(=Nc1ccc(Cl)cc1C(F)(F)F)n1ccnc1`, for which the molecule was called inactive.

As to `C#CCC1=C(C)C(OC(=O)C2C(C=C(C)C)C2(C)C)CC1=O` (stereo not given), the concentration at half-maximal activity (AC50) was 3.87 µM (active).

For `CC(COc1ccc(Oc2ccccc2)cc1)Oc1ccccn1` (stereo not given), the AC50 was 4.89 µM (active).

Take `CCc1cnc(C2=NC(C)(C(C)C)C(=O)N2)c(C(=O)O)c1` (stereo not given): the result was inactive.

For `CCNc1nc(Cl)nc(NC(C)(C)C#N)n1`, the molecule was classed as inactive.

Turning to `CNC(=O)ON=C(SC)C(=O)N(C)C`, the call was inactive.

Regarding `CNC(=O)ON=C(C)SC`, the molecule was called inactive.

`COP(=O)(OC)SCn1c(=O)oc2cc(Cl)cnc21`: the result was inactive.

For `CC1=NNC(=O)N(/N=C/c2cccnc2)C1`, the outcome was inactive.

Turning to `O=C(O)c1cc(Oc2ccc(C(F)(F)F)cc2Cl)ccc1[N+](=O)[O-]`, the outcome was inactive.

In the case of `CNC(=O)Oc1cccc2c1OC(C)(C)O2`, the call was inactive.

Regarding `S=C1NCCN1`, the result was inactive.

Turning to `CCOP(=O)(SC(C)CC)N1CCSC1=O` (stereo not given), the result was inactive.

As for `CCCOc1nn(C(=O)NS(=O)(=O)c2ccccc2C(=O)OC)c(=O)n1C`, the call was inactive.

In the case of `CCCCSP(=O)(SCCCC)SCCCC`, the AC50 was 20 µM (active).

For `CCC(CC)Nc1c([N+](=O)[O-])cc(C)c(C)c1[N+](=O)[O-]`, the result was inactive.

Regarding `CSc1nnc(C(C)(C)C)c(=O)n1N`, the molecule was called inactive.

Consider `COP(=O)(OC)C(O)C(Cl)(Cl)Cl` (stereo not given), for which the half-maximal activity concentration (AC50) is 0.0665 µM (active).

On to `CCCSP(=O)(OCC)Oc1ccc(Br)cc1Cl` (stereo not given), for which the concentration at half-maximal activity (AC50) was 20 µM (active).

For the molecule `CCOP(=S)(OCC)Oc1ccc([N+](=O)[O-])cc1`, the AC50 was 2.67 µM (active).

For `CC(Oc1cccc(Cl)c1)C(=O)O` (stereo not given), the outcome was inactive.

`CCOC(=O)COc1cc(-c2nn(C)c(OC(F)F)c2Cl)c(F)cc1Cl`: the AC50 is 6.18 µM (active).

Take `CSC1=N[C@@](C)(c2ccccc2)C(=O)N1Nc1ccccc1`: the molecule was called inactive.

`Cc1ccn2nc(S(=O)(=O)Nc3c(F)cccc3F)nc2n1`: the molecule was classed as inactive.

Take `CON=C(C(=O)OC)c1ccccc1CON=C(C)c1cccc(C(F)(F)F)c1`: the outcome was inactive.

Take `CC(C1CC1)C(O)(Cn1cncn1)c1ccc(Cl)cc1` (stereo not given): the molecule was called inactive.

As to `COc1cccc(C(=O)NN(C(=O)c2cc(C)cc(C)c2)C(C)(C)C)c1C`, the AC50 is 8.82 µM (active).
